Results on eight compounds are retold here after PubChem BioAssay (NCATS).

Results filed as inconclusive are left out. Values without a mark were called inactive. Activity calls are given as the source filed them. Calls follow the shape of the dose curve; as a rule, active = well fitted cell-killing curve with a large enough effect; inconclusive = small, poorly fitted or top-dose-only effect, or effect the other way; inactive = no such curve, though single readings can be large or run the other way.
Potency is read from the fitted curve at half-maximal effect.

This assay in a line: qHTS of pediatric cancer cell lines to identify multiple opportunities for drug repurposing: Confirmatory screen for NB1643 cells (AID 1347109). Also: nearly all actives have a fitted effect of over 45% in size.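 As to activity change, negative = cytotoxic: plate controls were DMSO for no effect and bortezomib for full effect.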 Particulars: NB1643 neuroblastoma cell viability; series mostly up to 45.9 µM; activity change, negative = cytotoxic: at the top concentration. The method, boiled down: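 Cells (500-1,000/well) in growth media were settled 5 h at 37 degrees C, then given compounds for 48 h. Viability was read as CellTiter-Glo luminescence. Primary runs used MIPE at 11 points (0.78 nM-46 µM) and NPC at 8 points (0.59 nM-46 µM); follow-ups used 11 points.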
(In general: Quantitative high-throughput screening tests each substance at several concentrations.)
Regarding `Cn1cc(-c2cnn3c(N)c(Br)c([C@H]4CCCNC4)nc23)cn1`, the Potency is 1.85 µM (active).

In the case of `CN(CC(=O)N(Cc1ccc(C2CCCCC2)cc1)c1ccc(C(=O)O)c(O)c1)S(=O)(=O)c1c(F)c(F)c(F)c(F)c1F`, the Potency was 26.1 µM (active).

As for `C=CC(=O)N1CCc2ccc(-n3c(=O)ccc4cnc5ccc(-c6cnn(C)c6)cc5c43)cc21`, the Potency was 2.93 µM (active).

In the case of `C=Cc1c(C)c2cc3nc(cc4[nH]c(cc5nc(cc1[nH]2)C(C)=C5CCC(=O)O)c(CCC(=O)OC)c4C)[C@@]1(C)C3=CC=C(C(=O)OC)[C@H]1C(=O)OC`, the “activity change, negative = cytotoxic” value is -28.3%.

As to `CCc1cc(C(C)=NOCc2ccc(C3CCCCC3)c(C(F)(F)F)c2)ccc1CN1CC(C(=O)O)C1`, the Potency is 29.3 µM (active).

Consider `CCN(CC)Cc1ccc2cc(COC(=O)Nc3ccc(C(=O)NO)cc3)ccc2c1`, for which the “activity change, negative = cytotoxic” value was 0.771%.

Take `COc1cc(C[C@@H](CO)[C@H](CO)Cc2ccc(O)c(OC)c2)ccc1O`: the “activity change, negative = cytotoxic” value was 1.02%.

Turning to `Nc1ncn([C@@H]2O[C@H](CO)[C@@H](O)[C@@H]2O)c(=O)n1`, the Potency is 16.5 µM (active).
